From article PMC5540273 (PLoS ONE, 2017) come the findings set out here.

SMILES strings stand for the structures.
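Further: KINOMEscan kinase panel screen.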

The assay deals with T1, CDK11.
T1 construct: gene CDK19
The conditions noted are these: concentration: 1 μM, replicates: in singlicate; n = 1.
Take `COc1ccc(Nc2nccc(-c3ccc(NC(=O)c4cc5cc(F)ccc5[nH]4)cc3)n2)cc1` [GSK1229496]: the “%Inh” value was found to be 22%.
To `CNc1nc(-c2ccc3c(N)n[nH]c3c2)cc(N2C[C@@H](C(=O)NC3CCCCC3)OC[C@H]2C)n1` [GSK2375584] belongs 16%; to `Cc1ccccc1-c1cc(-c2c[nH]nc2-c2ccccn2)ccn1` [GW680061], 2%; to `CCn1c(-c2ccccc2)nc2cnccc21` [SB-733416], 0%.
As to `c1ccc(-c2ccnc3[nH]ccc23)cc1` [SB-693578], the “%Inh” value worked out at 20%.
To `CC(=O)c1c(C)c2cnc(Nc3ccn(C)n3)nc2n(C2CCCC2)c1=O` belongs 2%.
To `O=C(Nc1n[nH]c2cc(-c3ccsc3)ccc12)C1CC1` [SB-732932] belongs 5%.
For `CSc1ccc(-c2nc3n(c2-c2ccncc2)CCC3)cc1` [SKF-105561] the value was 0%; for `O=C(Nc1n[nH]c2nc(-c3ccco3)c(Br)cc12)C1CCN(Cc2ccccc2)C1.O=C(O)[C@H](O)[C@@H](O)C(=O)O` (centres unmarked) [SB-742034], 0%; for `CNc1nc(-c2ccc3c(N)n[nH]c3c2)cc(N2C[C@@H](C(=O)Nc3ccccc3)CC[C@H]2C)n1` [GSK2298859], 0%.
Turning to `Cn1cncc1C(=O)NC1CCN(c2ccnc(Nc3ccc(F)cc3)n2)C1` (centres unmarked) [GSK1379717], the “%Inh” value is recorded as 3%.
Regarding `O=c1cc(N2CCOCC2)nc2n(Cc3ccccc3F)ccn12` [GSK2297428], the “%Inh” value is reported as 0%.
With `CCCCc1nn2ncccc2c1-c1ccnc(NC2CC2)n1` [GW684374], the “%Inh” value is on record as 5%.
For the compound `O=C1NC(=O)C(c2ccc(Cl)cc2)=C1Nc1ccc(O)cc1` [SB-340867], the “%Inh” value came out at 0%.
On to `COc1ccc(Nc2nccc(NCCNC(=O)Nc3cc(C)ccc3C)n2)cc1` [GSK1379899], for which the “%Inh” value is on record as 0%.
As to `CC[C@@H]1CO[C@H](C(=O)Nc2ccccc2)CN1c1cc(-c2ccc3c(N)n[nH]c3c2)nc(NC)n1` [GSK2376236], the “%Inh” value is 12%.
In the case of `COc1cccc(CNC(=O)NC2CCN(c3ccnc(Nc4ccc(F)cc4)n3)C2)c1` (centres unmarked) [GSK1379723], the “%Inh” value amounted to 0%.
`Cc1ccc(NC(=O)Nc2ccc(Cl)c(C(F)(F)F)c2)cc1-c1ccc(C(=O)Nc2ccncc2)cc1` [GSK1398470]: the “%Inh” value stood at 11%.
Turning to `Nc1ncnc2occ(-c3ccc4c(c3)CCN4C(=O)Cc3cc(F)ccc3F)c12` [GSK2645446], the “%Inh” value amounted to 81%.
Consider `Fc1ccc(-c2nc3n(c2-c2ccncc2)CCS3)cc1` [GI98581], for which the “%Inh” value worked out at 7%.
For `Cc1ccc(NC(=O)Nc2ccccc2F)cc1-c1ccc(C(=O)Nc2ccncc2)cc1` [GSK1398477], the “%Inh” value stood at 12%.
On to `Cc1c(Cn2c(C)c(C)n3c(=O)cc(N4CCOCC4)nc23)cccc1C(F)(F)F` [GSK2328680], for which the “%Inh” value turned out to be 0%.
For `COc1ccc(Nc2nccc(N3CCC(NC(=O)c4cc5ccccc5s4)C3)n2)cc1` (centres unmarked) [GSK1379738] the value was 41%.
